Potency and max response data for 15 molecules are collected here from PubChem BioAssay (Tox21).

The nature of assay [1]: qHTS RealTime-Glo MT Cell Viability Assay in HEK293 cells - 16 hour (AID 1224872). Note: nearly all actives have a fitted effect of over 50% in size. Note: potency is the fitted concentration of half-maximal effect. Put shortly: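 Cells + reagent dispensed (600 cells/well, HEK293) → 5 h at 37 C/5% CO2 → 23 nL compound in DMSO pinned → 40 h at 37 C → luminescence read at 0, 8, 16, 24, 32, 40 h.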
A short description of assay [2]: qHTS RealTime-Glo MT Cell Viability Assay in HepG2 cells - 8 hour (AID 1224873). Note: nearly all actives have a fitted effect of over 55% in size. Put shortly: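 HepG2 cells (600/well) mixed with RealTime-Glo MT reagent, settled 5 h at 37 C/5% CO2 before compound addition. Nonlytic NanoLuc luminescence from viable-cell prosubstrate reduction read repeatedly during 40 h treatment at 37 C.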
A general note: In qHTS, concentration-response curves come from the screen itself.

The nature of assay [3]: qHTS RealTime-Glo MT Cell Viability Assay in HEK293 cells - 40 hour (AID 1224874). Note: nearly all actives have a fitted effect of over 50% in size. Note: potency is the fitted concentration of half-maximal effect. The conditions noted are these: RealTime-Glo luminescence; max response: stronger effect = lower value. The procedure, abridged:
(§1)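 Kinetic, non-lysing viability readout. Seed HEK293 (600/well) with reagent, incubate 5 h at 37 C/5% CO2, pin 23 nL compound in DMSO, incubate at 37 C, read luminescence at 0, 8, 16, 24, 32, 40 h.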

Assay [4] is described as follows: A CellTox Green Cytotoxicity Assay to monitor cytotoxicity in HEK293 cells - 24 hour (AID 1224875). Note: series mostly up to about 77 µM; nearly all actives have a fitted effect of over 45% in size. Put shortly:
(§2)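 Real-time, in one plate: 600 HEK293 cells/well with dead-cell DNA dye, pinned compound after 5 h, 37 C incubation over 40 h; viable cells give no appreciable fluorescence.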

The nature of assay [5]: A CellTox Green Cytotoxicity Assay to monitor cytotoxicity in HepG2 cells - 16 hour (AID 1224876). Note: nearly all actives have a fitted effect of over 45% in size. The procedure, abridged: (§3)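 Cytotoxicity was tracked as dead-cell DNA fluorescence in HepG2 cells treated with test compounds at 37 C; each time-point value comes from one kinetic series spanning 0, 8, 16, 24, 32 and 40 h.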
Assay [6] in a line: qHTS RealTime-Glo MT Cell Viability Assay in HepG2 cells - 32 hour (AID 1224877). Note: nearly all actives have a fitted effect of over 55% in size. The procedure, abridged:
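Real-time, nonlytic viability: 600 HepG2 cells/well mixed with NanoLuc enzyme plus prosubstrate; 5 h settle, compound (DMSO) added by pintool; luminescence monitored over 40 h at 37 C.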

Assay [7] can be described thus: A CellTox Green Cytotoxicity Assay to monitor cytotoxicity in HepG2 cells - 24 hour (AID 1224878). Note: nearly all actives have a fitted effect of over 45% in size. Put shortly:
as §3

A short description of assay [8]: A CellTox Green Cytotoxicity Assay to monitor cytotoxicity in HepG2 cells - 40 hour (AID 1224879). Note: nearly all actives have a fitted effect of over 40% in size. Put shortly: as §3
Assay [9] is described as follows: qHTS RealTime-Glo MT Cell Viability Assay in HEK293 cells - 0 hour (AID 1224880). Note: top concentration of the series differs between compounds; nearly all actives have a fitted effect of over 45% in size. Put shortly:
as §1

Assay [10] is described as follows: A CellTox Green Cytotoxicity Assay to monitor cytotoxicity in HEK293 cells - 32 hour (AID 1224881). Note: nearly all actives have a fitted effect of over 40% in size. The procedure, abridged:
as §2

Several values for one entry are separate records, joined by “and”; a condition that tells them apart may be missing. Equal values may be shown once. Results filed as inconclusive are left out. Some structures have more than one record in an assay (separate samples or runs), and their calls can disagree. Activity calls are given as the source filed them. Calls come from the whole dose curve; as a rule, active = well fitted curve in the direction sought with a large enough effect in the repeat runs; inconclusive = weak or mixed curves; inactive = no such curve, though single readings can be large; an effect the other way counts as inactive or inconclusive.
% is set by controls: 0 for no effect and ±100 for the full control effect.

Regarding `Nc1ccc(S(N)(=O)=O)cc1`, the Potency entry in assay [1], in assay [2], in assay [4], in assay [5], in assay [6] and in [7] was “inactive” each time. The Potency entry in [8], in [9] and in assay [10] was “inactive” throughout. Moreover, in assay [3], the max response is 9.21% (inactive) and 0.884% (inactive) and 1.65% (inactive).

`CN1[C@@H]2CC(OC(=O)[C@H](CO)c3ccccc3)C[C@H]1[C@@H]1O[C@@H]12` (stereo partly specified): the Potency result in assay [1], in [2], in assay [4], in assay [5], in assay [6] and in [7] was “inactive” each time. Also, the Potency result in assay [8], in [9] and in [10] was “inactive” in each case. Further, the max response in assay [3] is 0.652% (inactive) [middle of 4 runs].

Take `CCCC[P+](CCCC)(CCCC)CCCC`: the Potency in [1] was 21.8 µM (active); in assay [3], 21.8 µM (active) and 17.7 µM (active) and 4.36 µM (active). The Potency entry in assay [2], in assay [4], in assay [5], in assay [6], in assay [7] and in [8] was “inactive” each time. The Potency result in assay [9] and in assay [10] was “inactive” each time.

On to `Cc1cn([C@H]2C=C[C@@H](CO)O2)c(=O)[nH]c1=O`, for which the Potency result in assay [1], in [2], in assay [4], in assay [5], in assay [6] and in assay [7] was “inactive” in each case. For the same molecule, the Potency result in [8], in assay [9] and in [10] was “inactive” throughout. Also, the max response in assay [3] was 3.84% (inactive) and 0.681% (inactive).

For `CCCCC1(COC(=O)CCC(=O)O)C(=O)N(c2ccccc2)N(c2ccccc2)C1=O`, the Potency entry in assay [1], in assay [2], in assay [4], in assay [5], in assay [6] and in assay [7] was “inactive” in each case. In addition, the Potency entry in [8], in assay [9] and in [10] was “inactive” each time. In addition, in [3], the max response is 0.752% (inactive) and 12.4% (inactive) and 1.85% (inactive).

As for `Nc1c2c(nc3ccccc13)CCCC2`, the Potency entry in [1], in assay [2], in assay [4], in [5], in [6] and in [7] was “inactive” in each case. In addition, the Potency result in assay [8], in [9] and in assay [10] was “inactive” each time. For the same molecule, the max response in [3] was -28% (inactive) and -11.6% (inactive) and 18.3% (inactive).

Take `CN(N=O)C(=O)N[C@@H]1[C@@H](O)[C@H](O)[C@@H](CO)O[C@@H]1O`: the Potency result in assay [1], in [2], in [4], in assay [5], in [6] and in assay [7] was “inactive” throughout. In addition, the Potency result in assay [8], in assay [9] and in assay [10] was “inactive” throughout. In [3], the max response is 1.13% (inactive) and 4.9% (inactive) and 1.17% (inactive).

`CC(C)NCC(O)c1ccc(O)c(O)c1` (stereo unspecified): the Potency in [1] was 48.4 µM (active) and inactive; in [3], 38.4 µM (active). Moreover, the Potency result in assay [2], in assay [4], in assay [5], in [6], in [7] and in [8] was “inactive” in each case. Also, the Potency result in assay [9] and in [10] was “inactive” in each case. In addition, in assay [3], the max response is 1.41% (inactive).

Regarding `CS(=O)(=O)OCCCCOS(C)(=O)=O`, the Potency entry in [1], in assay [2], in [4], in assay [5], in assay [6] and in [7] was “inactive” in each case. The Potency result in assay [8], in assay [9] and in assay [10] was “inactive” in each case. Further, in assay [3], the max response is 2.47% (inactive) and 13.2% (inactive) and 7.82% (inactive).

For `Cc1cccc(C)c1`, the Potency result in [1], in [2], in assay [4], in assay [5], in [6] and in [7] was “inactive” in each case. The Potency result in assay [8], in [9] and in [10] was “inactive” in each case. Besides, in [3], the max response is -11.1% (inactive) and -3.52% (inactive) and 0.116% (inactive).

Turning to `Cc1ccc(S(=O)(=O)O)cc1`, the Potency entry in assay [1], in [2], in assay [4], in [5], in assay [6] and in assay [7] was “inactive” each time. Further, the Potency result in assay [8], in assay [9] and in assay [10] was “inactive” throughout. Moreover, in assay [3], the max response was 2.66% (inactive) and 6.16% (inactive) and 6.13% (inactive).

Take `CCN(CC)C(=O)c1cccc(C)c1`: the Potency entry in assay [1], in [2], in assay [4], in [5], in assay [6] and in assay [7] was “inactive” throughout. The Potency result in [8], in assay [9] and in assay [10] was “inactive” each time. Also, in assay [3], the max response was -1.16% (inactive) and -0.892% (inactive) and 2.65% (inactive).

Take `CC12CCC(CC1)C(C)(C)O2`: the Potency result in [1], in [2], in assay [4], in assay [5], in [6] and in assay [7] was “inactive” in each case. Besides, the Potency entry in assay [8], in assay [9] and in assay [10] was “inactive” throughout. Moreover, the max response in [3] is -1.4% (inactive) and 0.858% (inactive) and 5.76% (inactive).

As for `C=C1CC[C@H](O)C/C1=C\C=C1/CCC[C@]2(C)[C@@H]([C@H](C)CCCC(C)C)CC[C@@H]12`, the Potency in assay [1] is 38.5 µM (active); in assay [3], 43.2 µM (active). Also, the Potency entry in assay [2], in [4], in [5], in assay [6], in assay [7] and in assay [8] was “inactive” in each case. The Potency result in [9] and in [10] was “inactive” throughout.

With `O=C1c2c(O)cccc2Cc2cccc(O)c21`, the Potency entry in assay [1], in assay [2], in assay [4], in assay [5], in assay [6] and in [7] was “inactive” each time. Further, the Potency result in [8], in [9] and in assay [10] was “inactive” each time. Moreover, the max response in [3] was -2.74% (inactive) and 0.603% (inactive) and 0.249% (inactive).
